Experiment [1] addresses T1, Inhibitor of nuclear factor kappa-B kinase subunit epsilon (Homo sapiens) (UniProt Q14164).
T1 sequence (whole entry): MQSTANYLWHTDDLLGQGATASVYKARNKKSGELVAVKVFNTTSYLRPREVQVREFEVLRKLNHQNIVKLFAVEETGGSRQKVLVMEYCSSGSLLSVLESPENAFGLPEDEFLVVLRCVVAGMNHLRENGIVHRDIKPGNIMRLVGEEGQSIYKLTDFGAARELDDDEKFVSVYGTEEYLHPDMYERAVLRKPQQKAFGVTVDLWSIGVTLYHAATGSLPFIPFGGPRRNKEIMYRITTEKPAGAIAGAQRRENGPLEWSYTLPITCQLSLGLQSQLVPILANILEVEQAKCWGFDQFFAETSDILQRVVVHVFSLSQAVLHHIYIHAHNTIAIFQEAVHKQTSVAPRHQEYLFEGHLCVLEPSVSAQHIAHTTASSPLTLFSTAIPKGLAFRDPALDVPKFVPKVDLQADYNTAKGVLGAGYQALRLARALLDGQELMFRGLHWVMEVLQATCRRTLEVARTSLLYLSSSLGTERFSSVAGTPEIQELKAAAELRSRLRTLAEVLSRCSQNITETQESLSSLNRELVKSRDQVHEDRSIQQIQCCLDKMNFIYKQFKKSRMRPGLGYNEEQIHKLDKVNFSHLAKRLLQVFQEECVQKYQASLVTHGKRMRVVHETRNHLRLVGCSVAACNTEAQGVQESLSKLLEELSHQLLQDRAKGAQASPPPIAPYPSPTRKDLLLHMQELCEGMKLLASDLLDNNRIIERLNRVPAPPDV
The settings on record: at 1 µM.

In experiment [2] the target is T2, Serine/threonine-protein kinase Nek1 (Homo sapiens) (UniProt Q96PY6).
T2 sequence (whole entry): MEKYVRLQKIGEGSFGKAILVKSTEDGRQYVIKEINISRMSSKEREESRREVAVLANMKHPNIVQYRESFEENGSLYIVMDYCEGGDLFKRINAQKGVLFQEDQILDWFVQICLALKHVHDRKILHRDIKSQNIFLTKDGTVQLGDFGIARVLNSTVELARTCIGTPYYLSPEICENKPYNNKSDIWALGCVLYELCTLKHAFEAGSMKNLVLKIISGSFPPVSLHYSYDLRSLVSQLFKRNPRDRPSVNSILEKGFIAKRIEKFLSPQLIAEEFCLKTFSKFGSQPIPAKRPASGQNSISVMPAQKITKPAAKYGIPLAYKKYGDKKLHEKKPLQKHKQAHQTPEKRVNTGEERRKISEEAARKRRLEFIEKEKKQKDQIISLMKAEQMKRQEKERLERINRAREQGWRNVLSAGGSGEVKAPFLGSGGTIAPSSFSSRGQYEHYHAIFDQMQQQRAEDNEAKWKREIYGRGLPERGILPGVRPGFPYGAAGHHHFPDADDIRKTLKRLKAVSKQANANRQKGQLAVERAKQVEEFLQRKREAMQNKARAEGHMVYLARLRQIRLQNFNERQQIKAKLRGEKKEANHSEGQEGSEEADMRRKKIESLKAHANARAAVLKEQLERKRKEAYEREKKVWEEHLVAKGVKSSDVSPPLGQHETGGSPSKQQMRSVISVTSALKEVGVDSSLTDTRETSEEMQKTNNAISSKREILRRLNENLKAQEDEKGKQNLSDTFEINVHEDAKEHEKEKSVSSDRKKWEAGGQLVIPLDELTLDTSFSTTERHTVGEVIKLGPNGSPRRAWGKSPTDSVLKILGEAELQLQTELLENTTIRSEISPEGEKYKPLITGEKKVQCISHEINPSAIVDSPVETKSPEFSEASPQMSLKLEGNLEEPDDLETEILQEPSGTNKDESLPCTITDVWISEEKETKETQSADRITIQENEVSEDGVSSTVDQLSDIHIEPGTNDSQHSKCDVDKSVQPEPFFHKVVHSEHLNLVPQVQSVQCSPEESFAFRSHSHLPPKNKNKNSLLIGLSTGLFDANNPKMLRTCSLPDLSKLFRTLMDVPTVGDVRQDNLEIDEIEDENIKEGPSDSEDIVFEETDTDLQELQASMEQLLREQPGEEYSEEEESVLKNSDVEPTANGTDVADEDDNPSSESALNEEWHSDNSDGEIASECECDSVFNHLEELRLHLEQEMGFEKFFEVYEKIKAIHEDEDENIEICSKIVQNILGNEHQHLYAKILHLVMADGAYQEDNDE
The settings on record: at 0.1 µM.

Experiment [3] deals with T2, Serine/threonine-protein kinase Nek1 (Homo sapiens). The settings on record: at 1 µM.
Experiment [4] concerns the target T3, Serine/threonine-protein kinase Nek2 (Homo sapiens) (UniProt P51955).
T3 sequence (whole entry): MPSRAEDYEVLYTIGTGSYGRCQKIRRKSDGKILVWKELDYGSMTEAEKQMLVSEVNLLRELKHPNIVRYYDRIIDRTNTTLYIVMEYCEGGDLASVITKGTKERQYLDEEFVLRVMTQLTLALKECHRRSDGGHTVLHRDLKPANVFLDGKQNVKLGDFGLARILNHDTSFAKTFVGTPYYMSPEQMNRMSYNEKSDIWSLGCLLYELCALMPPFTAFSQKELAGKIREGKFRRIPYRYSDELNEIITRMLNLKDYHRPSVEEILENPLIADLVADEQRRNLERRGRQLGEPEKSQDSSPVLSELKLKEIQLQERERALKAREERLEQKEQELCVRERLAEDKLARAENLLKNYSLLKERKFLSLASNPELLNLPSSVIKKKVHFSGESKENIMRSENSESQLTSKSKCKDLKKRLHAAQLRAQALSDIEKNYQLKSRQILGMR
Particulars: at 0.1 µM.

Experiment [5] has as its target T3, Serine/threonine-protein kinase Nek2 (Homo sapiens). Particulars: at 1 µM.
Experiment [6] has as its target Serine/threonine-protein kinase Nek6 (Homo sapiens) (UniProt Q9HC98). The settings on record: at 0.1 µM.
The target is the same in experiment [7]. The settings on record: at 1 µM.
The target in experiment [8] is Serine/threonine-protein kinase Nek7 (Homo sapiens) (UniProt Q8TDX7). Particulars: at 0.1 µM.
The target is the same in experiment [9]. Particulars: at 1 µM.
The target of experiment [10] is T4, Serine/threonine-protein kinase Nek9 (Homo sapiens) (UniProt Q8TD19).
T4 sequence (whole entry): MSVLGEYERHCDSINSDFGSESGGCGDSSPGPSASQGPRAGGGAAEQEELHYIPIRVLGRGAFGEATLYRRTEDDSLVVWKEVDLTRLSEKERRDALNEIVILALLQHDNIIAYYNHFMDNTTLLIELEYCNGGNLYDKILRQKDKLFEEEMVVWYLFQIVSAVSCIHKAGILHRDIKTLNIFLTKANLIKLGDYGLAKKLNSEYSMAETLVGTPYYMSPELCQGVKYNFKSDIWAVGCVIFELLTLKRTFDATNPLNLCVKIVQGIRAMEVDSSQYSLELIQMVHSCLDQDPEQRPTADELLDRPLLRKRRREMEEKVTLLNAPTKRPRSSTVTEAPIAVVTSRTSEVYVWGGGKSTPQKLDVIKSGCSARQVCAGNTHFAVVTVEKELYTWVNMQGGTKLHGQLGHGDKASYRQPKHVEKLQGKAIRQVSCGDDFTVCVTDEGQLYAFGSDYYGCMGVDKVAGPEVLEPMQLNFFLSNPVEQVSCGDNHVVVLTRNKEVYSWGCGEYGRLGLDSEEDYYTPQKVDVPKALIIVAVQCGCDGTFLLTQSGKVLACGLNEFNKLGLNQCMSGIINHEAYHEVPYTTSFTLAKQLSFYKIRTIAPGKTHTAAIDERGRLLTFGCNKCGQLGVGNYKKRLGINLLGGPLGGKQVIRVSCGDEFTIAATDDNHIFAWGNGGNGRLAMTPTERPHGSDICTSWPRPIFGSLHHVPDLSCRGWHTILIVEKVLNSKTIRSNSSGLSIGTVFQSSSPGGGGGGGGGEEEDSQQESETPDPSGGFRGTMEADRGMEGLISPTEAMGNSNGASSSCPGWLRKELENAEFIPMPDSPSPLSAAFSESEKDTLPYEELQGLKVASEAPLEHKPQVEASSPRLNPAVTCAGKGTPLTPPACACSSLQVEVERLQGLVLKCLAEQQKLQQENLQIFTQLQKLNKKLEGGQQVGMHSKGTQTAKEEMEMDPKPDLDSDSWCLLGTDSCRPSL
The settings on record: at 0.1 µM.

The target of experiment [11] is T4, Serine/threonine-protein kinase Nek9 (Homo sapiens). The settings on record: at 1 µM.
Experiment [12] concerns the target Serine/threonine-protein kinase PLK1 (Homo sapiens) (UniProt P53350). The settings on record: at 0.1 µM.
Experiment [13] shares this target. The settings on record: at 1 µM.
For experiment [14], the target named is T5, Dual specificity protein kinase TTK (Homo sapiens) (UniProt P33981).
T5 sequence (whole entry): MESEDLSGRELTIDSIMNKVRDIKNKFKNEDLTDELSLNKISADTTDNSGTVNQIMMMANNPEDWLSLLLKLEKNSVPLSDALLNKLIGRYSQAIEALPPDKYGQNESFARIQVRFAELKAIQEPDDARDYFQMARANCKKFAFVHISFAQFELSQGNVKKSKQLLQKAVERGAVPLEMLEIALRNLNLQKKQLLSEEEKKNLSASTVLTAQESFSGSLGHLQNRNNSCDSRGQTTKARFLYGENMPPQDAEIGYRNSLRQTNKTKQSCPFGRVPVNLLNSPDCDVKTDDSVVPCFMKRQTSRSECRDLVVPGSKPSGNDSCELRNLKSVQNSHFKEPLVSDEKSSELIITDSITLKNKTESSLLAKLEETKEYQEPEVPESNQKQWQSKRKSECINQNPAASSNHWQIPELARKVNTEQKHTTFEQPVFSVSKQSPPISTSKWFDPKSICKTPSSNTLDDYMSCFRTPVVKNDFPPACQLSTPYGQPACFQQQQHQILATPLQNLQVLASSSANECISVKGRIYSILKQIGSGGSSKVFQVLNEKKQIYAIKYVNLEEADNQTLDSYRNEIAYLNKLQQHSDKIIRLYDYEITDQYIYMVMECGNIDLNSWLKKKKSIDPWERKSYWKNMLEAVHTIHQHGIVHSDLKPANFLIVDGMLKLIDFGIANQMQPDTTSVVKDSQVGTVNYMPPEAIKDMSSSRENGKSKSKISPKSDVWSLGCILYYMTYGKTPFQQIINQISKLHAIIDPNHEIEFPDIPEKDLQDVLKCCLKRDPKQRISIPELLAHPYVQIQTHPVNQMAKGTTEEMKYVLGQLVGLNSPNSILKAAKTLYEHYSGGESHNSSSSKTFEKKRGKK
Particulars: at 0.1 µM.

The test system of experiment [15] is T6, Receptor-type tyrosine-protein kinase FLT3 (Homo sapiens), P36888 [D835Y].
T6 sequence (whole entry): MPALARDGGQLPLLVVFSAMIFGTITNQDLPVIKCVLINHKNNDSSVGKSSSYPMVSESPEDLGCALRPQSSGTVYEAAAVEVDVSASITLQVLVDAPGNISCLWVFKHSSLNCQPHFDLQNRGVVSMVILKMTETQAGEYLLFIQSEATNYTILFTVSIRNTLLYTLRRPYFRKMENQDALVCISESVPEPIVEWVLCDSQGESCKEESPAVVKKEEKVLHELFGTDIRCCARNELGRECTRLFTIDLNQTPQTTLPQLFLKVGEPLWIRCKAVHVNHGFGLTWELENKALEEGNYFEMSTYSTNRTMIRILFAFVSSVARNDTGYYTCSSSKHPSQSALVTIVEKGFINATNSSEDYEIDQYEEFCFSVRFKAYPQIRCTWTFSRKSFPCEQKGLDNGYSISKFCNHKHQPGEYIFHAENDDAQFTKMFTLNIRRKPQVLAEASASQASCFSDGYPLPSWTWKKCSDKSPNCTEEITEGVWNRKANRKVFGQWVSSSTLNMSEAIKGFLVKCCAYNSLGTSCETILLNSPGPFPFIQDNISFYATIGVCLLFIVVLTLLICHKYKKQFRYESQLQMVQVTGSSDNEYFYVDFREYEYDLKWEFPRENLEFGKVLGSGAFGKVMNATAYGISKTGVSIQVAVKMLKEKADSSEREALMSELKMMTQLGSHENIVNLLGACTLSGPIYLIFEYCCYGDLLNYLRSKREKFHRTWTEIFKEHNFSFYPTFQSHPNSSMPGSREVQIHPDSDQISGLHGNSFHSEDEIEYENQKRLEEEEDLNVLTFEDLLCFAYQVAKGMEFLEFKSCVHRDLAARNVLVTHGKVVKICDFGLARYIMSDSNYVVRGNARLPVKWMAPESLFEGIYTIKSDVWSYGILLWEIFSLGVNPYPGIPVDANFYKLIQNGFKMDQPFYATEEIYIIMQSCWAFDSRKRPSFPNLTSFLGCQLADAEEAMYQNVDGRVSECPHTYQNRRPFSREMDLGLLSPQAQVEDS
The settings on record: at 1 µM.

In experiment [16] the target is Vascular endothelial growth factor receptor 3 (Homo sapiens) (UniProt P35916). The settings on record: at 0.1 µM.
Experiment [17] shares this target. Particulars: at 1 µM.
Experiment [18] deals with Macrophage colony-stimulating factor 1 receptor (Homo sapiens) (UniProt P07333). The settings on record: at 0.1 µM.
Experiment [19] shares this target. The settings on record: at 1 µM.
In experiment [20] the target is Tyrosine-protein kinase Fyn (Homo sapiens) (UniProt P06241). The settings on record: at 0.1 µM.

We go through two compounds from ChEMBL document CHEMBL1961873, “Compounds: GSK PKIS; Assays: Nanosyn kinase panel” (2012).

Sequence of Vascular endothelial growth factor receptor 3 (Homo sapiens) (P35916 whole entry): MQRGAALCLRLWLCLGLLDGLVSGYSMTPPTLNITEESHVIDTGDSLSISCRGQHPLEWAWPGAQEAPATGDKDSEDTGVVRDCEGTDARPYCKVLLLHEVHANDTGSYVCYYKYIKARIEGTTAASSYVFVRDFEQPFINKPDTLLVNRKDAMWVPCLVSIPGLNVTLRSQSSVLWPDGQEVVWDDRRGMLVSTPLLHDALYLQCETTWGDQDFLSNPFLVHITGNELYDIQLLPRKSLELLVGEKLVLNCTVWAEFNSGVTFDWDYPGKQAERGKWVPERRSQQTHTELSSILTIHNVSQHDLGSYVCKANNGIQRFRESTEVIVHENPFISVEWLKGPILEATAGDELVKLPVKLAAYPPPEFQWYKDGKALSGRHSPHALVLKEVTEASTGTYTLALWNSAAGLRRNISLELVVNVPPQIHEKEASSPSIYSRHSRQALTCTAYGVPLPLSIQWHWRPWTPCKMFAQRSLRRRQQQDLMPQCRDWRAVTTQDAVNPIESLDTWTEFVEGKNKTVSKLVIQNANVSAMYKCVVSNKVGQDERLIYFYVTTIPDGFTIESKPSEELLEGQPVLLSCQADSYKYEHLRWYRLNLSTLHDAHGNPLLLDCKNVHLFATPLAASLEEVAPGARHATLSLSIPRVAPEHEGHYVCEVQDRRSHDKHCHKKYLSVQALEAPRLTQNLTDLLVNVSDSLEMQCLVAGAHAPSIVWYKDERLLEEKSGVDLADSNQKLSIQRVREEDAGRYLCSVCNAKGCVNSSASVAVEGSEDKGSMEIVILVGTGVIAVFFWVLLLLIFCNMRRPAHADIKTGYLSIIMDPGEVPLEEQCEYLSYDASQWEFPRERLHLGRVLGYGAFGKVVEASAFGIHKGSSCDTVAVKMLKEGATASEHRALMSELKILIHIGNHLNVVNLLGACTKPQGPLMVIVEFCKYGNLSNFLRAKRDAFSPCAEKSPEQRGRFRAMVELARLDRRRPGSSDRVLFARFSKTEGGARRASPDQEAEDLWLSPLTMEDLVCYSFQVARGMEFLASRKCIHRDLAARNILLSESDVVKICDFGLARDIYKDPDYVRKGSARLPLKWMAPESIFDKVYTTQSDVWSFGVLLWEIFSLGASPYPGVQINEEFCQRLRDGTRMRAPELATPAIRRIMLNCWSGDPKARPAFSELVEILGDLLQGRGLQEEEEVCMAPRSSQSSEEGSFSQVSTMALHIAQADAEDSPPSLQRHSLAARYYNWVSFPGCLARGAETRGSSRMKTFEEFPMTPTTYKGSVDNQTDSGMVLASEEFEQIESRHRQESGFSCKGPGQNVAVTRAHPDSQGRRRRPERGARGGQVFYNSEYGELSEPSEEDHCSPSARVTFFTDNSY
Sequence of Serine/threonine-protein kinase Nek6 (Homo sapiens) (Q9HC98 whole entry): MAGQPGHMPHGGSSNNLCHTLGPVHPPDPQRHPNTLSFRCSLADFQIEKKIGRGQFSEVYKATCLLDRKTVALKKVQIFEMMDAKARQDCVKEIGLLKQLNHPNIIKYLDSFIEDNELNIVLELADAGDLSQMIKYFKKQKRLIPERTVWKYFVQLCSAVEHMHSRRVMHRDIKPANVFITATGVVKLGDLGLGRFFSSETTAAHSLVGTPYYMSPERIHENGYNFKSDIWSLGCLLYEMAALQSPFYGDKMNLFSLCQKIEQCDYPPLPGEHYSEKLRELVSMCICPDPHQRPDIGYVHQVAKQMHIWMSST
Sequence of Serine/threonine-protein kinase Nek7 (Homo sapiens) (Q8TDX7 whole entry, looked up): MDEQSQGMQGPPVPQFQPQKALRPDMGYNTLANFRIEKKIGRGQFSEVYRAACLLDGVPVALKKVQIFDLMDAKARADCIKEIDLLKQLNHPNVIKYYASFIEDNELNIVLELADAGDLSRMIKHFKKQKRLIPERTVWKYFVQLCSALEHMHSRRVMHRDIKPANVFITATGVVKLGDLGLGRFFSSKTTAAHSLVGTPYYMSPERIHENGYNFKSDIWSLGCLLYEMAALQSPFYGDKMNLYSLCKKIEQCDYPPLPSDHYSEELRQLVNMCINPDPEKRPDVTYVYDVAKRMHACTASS
Sequence of Serine/threonine-protein kinase PLK1 (Homo sapiens) (P53350 whole entry): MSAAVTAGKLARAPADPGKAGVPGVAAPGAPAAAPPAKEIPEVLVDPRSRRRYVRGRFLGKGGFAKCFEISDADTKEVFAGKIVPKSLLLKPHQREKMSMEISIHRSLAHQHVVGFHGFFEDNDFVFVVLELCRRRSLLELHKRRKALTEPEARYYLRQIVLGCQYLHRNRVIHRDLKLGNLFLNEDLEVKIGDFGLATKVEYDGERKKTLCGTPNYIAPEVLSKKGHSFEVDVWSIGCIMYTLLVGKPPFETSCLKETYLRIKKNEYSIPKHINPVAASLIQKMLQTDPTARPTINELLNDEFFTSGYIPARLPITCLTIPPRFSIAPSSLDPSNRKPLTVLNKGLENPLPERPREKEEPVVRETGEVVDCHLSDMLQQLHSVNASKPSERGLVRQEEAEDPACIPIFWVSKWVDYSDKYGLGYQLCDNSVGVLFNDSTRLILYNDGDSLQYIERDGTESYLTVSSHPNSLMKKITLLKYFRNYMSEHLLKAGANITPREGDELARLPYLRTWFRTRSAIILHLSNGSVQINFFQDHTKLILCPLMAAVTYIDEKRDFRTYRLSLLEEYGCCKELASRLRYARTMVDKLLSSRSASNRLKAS
Sequence of Macrophage colony-stimulating factor 1 receptor (Homo sapiens) (P07333 whole entry): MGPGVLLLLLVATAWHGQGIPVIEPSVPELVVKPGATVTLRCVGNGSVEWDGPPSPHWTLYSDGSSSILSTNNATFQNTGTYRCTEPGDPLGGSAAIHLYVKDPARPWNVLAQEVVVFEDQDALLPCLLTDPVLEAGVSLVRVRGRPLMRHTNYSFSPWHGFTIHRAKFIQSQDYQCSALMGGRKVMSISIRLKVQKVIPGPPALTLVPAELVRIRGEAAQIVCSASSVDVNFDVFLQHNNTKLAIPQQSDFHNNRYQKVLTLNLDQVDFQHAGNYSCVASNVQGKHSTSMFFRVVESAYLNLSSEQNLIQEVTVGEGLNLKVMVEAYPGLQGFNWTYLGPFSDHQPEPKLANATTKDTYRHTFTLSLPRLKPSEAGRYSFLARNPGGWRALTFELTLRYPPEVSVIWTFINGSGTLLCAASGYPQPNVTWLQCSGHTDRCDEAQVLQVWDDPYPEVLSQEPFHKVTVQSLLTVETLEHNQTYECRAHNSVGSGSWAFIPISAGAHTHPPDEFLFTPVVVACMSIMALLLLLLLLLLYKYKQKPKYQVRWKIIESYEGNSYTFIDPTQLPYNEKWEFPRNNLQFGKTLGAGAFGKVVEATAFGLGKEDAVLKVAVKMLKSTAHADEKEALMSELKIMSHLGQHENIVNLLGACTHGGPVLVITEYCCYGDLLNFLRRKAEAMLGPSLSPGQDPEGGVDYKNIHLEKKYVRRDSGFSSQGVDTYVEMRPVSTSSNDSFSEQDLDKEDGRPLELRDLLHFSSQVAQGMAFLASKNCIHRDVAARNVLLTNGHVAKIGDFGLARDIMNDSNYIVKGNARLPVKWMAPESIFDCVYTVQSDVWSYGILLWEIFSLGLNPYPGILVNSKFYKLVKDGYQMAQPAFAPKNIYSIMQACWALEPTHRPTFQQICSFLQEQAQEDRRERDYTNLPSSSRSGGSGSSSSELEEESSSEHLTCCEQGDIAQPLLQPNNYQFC
Sequence of Tyrosine-protein kinase Fyn (Homo sapiens) (P06241 2-537 limits assumed): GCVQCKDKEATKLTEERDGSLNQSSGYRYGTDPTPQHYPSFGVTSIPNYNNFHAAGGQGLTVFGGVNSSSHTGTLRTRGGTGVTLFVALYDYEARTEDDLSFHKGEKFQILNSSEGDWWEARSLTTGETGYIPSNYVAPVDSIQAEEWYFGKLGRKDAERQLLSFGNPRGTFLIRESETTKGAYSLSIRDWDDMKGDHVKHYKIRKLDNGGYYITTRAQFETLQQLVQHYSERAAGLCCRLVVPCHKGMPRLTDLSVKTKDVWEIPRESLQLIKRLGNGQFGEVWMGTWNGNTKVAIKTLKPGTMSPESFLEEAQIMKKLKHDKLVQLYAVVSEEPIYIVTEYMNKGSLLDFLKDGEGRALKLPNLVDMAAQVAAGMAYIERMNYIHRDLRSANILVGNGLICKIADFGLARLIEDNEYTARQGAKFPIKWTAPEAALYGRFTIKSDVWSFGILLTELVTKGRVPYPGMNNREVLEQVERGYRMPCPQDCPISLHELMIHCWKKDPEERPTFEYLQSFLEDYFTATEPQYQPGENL

For `CN(C)c1cc2c(Nc3ccc4c(cnn4Cc4ccccc4)c3)ncnc2cn1`, the inhibition in [1] is 3.38%; in experiment [2], 0.59%; in experiment [3] it was 2.49%; in experiment [4] it was 3.29%; in experiment [5] it was 3.45%; in experiment [6], 0.57%. The inhibition in experiment [7] was found to be 2.34%; in experiment [8], 1.52%; in experiment [9], 1.66%; in [10] it was 6.89%; in [11], 6.27%; in experiment [12], 3.14%. In addition, the inhibition in experiment [13] was 3.09%; in experiment [14] it was 5.61%; in experiment [15] it was 1.61%; in [16] it was 2.71%; in experiment [17], 2.4%; in [18], 1.36%. In addition, the inhibition came out at 3.34% in experiment [19] and 3.84% in experiment [20].

`N#Cc1cccc(Nc2nccc(-c3cnn4ncccc34)n2)c1`: the inhibition in experiment [1] was found to be 27.9%; in [2], 2.07%; in experiment [3], 10.9%; in experiment [4] it was 1.93%; in experiment [5], 6.24%; in experiment [6] it was 3.54%. Further, the inhibition in experiment [7] is 5.8%; in experiment [8], -4.91%; in experiment [9] it was 4.18%; in [10], 7%; in experiment [11], 15.6%; in [12] it was 3.24%. The inhibition is 9.23% in experiment [13]; 11.2% in experiment [14]; 53.4% in experiment [15]; 5.06% in experiment [16]; 22.3% in experiment [17]; 34.4% in experiment [18]. The inhibition was 79.4% in experiment [19] and 6.76% in [20].
